# Results taken from ChEMBL document CHEMBL4513216, “Probing the Open Global Health Chemical Diversity Library for Multistage-Active Starting Points for Next-Generation Antimalarials” (ACS Infect Dis, 2020).
# The campaign covered roughly 65,000 compounds. About 2,100 (3.2%) showed an effect of 50% or more. The median lay at about -52%. For the sample, strong results were picked, then their nearest neighbours and some compounds at random.
# System: Plasmodium falciparum
# Assay: Screen against P. falciparum Asexual Blood Stage (ABS), at 5uM
# Assay type: functional, Dd2
# Conditions: tested at 5 uM
row,Structure (SMILES),INHIBITION [%]
1,Cc1cccc(CN2CC[C@H]3C[C@@H](C)O[C@@H]3C2)n1,-46.7
2,O=C1NC2(CCNCC2)CC1c1cccnc1 (stereo not given),-11.2
3,CCn1ccnc1CN1CCCN(C(=O)Cc2ccc(F)cc2)CC1,-4.98
4,Cc1cccc(CN(Cc2ccc(C)o2)C2CC(C)(C)NC(C)(C)C2)n1,77.4
5,COCC(=O)N1CCC2(CCN(Cc3cccnc3)C2)CC1,-7.11
6,Cc1cc(C)n(CCCn2cncc2-c2ccc3c(c2)CC(C)N3C)n1 (stereo not given),87.4
7,Cc1noc(C)c1CC(=O)N1CCCN(Cc2cscn2)CC1,63.9
8,Cc1cccnc1CN1CCC2(CC(Nc3ccncn3)C2)C1 (stereo not given),-21.6
9,Clc1cncc(N2CCN(Cc3ccon3)CC2)n1,-51.3
10,CC[C@H]1CN2CC[C@H]1C[C@@H]2CNC(=O)Nc1cccc(C(F)(F)F)c1,-88.1
11,CC(NCc1ccc(OCC(N)=O)cc1)c1ccc2c(c1)CCCC2 (stereo not given),73.4
12,Cc1nc(CN(C)C)cc(N2CCCC(COc3ccc(F)cc3)C2)n1 (stereo not given),86.4
13,Cc1cccc(CN2CCCCC23CCNC3)n1 (stereo not given),25.4
14,NC1(c2nc(-c3ccccc3)cc(=O)[nH]2)CCCCC1,-0.415
15,c1cncc(OC[C@@]23CCC[C@@H]2CN(CC2CCOCC2)C3)c1,39
16,CC(C)(N)C(=O)N1CCCC1c1cncc(Oc2ccccc2)n1 (stereo not given),78.6
17,CCN1C[C@H]2[C@@H](C1)N(c1ncc(F)cn1)CC[C@H]2OC,35.7
18,Cc1noc(C)c1CN1C[C@@H]2CC(F)(F)C[C@@H]2C1,-59.4
19,Cc1cnn(CC2CCCN2Cc2cn3ccsc3n2)c1 (stereo not given),81.3
20,O=C(CN1C[C@@H]2CC[C@H]1CN(Cc1ccccn1)C2)Nc1ccccc1,83.6

row,Structure (SMILES),INHIBITION [%]
1,O=C1CO[C@@H]2CN(Cc3ccsc3)C[C@H]2N1Cc1ccncc1,-56.6
2,CC(C)n1[nH]c(=O)c2c1NC(=O)CSC2c1cccc(OCC(N)=O)c1 (stereo not given),-96.5
3,CCOC(=O)N1CCCC2(CCCNC2)C1 (stereo not given),-33
4,Cc1cc(Cc2ccc(F)cc2)cc(C2CCCNC2)n1 (stereo not given),73.9
5,Cc1ncsc1CN1C[C@@H](OCc2ccccn2)[C@H]2OCCC[C@H]21,-244
6,c1cnc(N2CCCC3(CCN(Cc4ccncc4)C3)C2)nc1 (stereo not given),-63.1
7,Fc1ccc(COCC2CCN(Cc3ccccn3)CC2)cc1,78.8
8,CC[C@@H]1N(C)CCC[C@]12CCC(=O)N2Cc1ccncc1,3.77
9,C[C@@H]1C[C@@H]2CCN(Cc3ccccn3)C[C@H]2O1,-25.2
10,CC(=O)N1C[C@H]2CCCC(N3CCN(c4ncccn4)CC3)[C@H]2C1 (stereo not given in full),-104
11,C[C@H]1C[C@@H]2CCN(Cc3ccccn3)C[C@H]2O1,-59.7
12,Cc1ccc(C(=O)N2CC[C@H]3[C@H]2CCN3CC2CCOCC2)cn1,-131
13,Fc1cnc(N2CC3(CCN(Cc4ccsc4)C3)C2)nc1,3.41
14,CC(C)N1C(=O)C2(CCN(C)CC2)c2cc(F)ccc21,-10.7
15,CN1CCC(O)(CNCc2ccc(F)c(C(F)(F)F)c2)CC1,83.3
16,Cc1ccc(OCc2occc2C(=O)N2CCCCC(N)C2)cc1 (stereo not given),77.5
17,CN1CCCCC1c1cncc(Cl)n1 (stereo not given),-143
18,O=C(c1cc(F)cc(F)c1)N1C[C@H]2CNC[C@H]2C1,1.31
19,CCn1ccnc1CN(C)C1CCCN(CCc2ccccc2)C1 (stereo not given),77.1
20,Cc1nc(CN2CC[C@H]3[C@H]2CCN3c2ncccn2)cs1,-38
